Results reported in PubChem BioAssay (NCATS).
Records with an inconclusive call do not appear. Calls of active or inactive are those of the source. Unless noted, the call rests on the fitted dose curve; in most records, active means well fitted curve in the direction sought with a large enough effect; inconclusive means small, poorly fitted or top-dose-only effect, or another doubt; inactive means no such curve, though single readings can be large; an effect the other way counts as inactive or inconclusive.

Assays:
[1] = molecular target: Cytochrome P450 3A4 (Homo sapiens) (UniProt P08684); assay: Cytochrome P450 family 3 subfamily A member 4 (CYP3A4) small molecule antagonists: luciferase qHTS assay (AID 1645841; active means well fitted curve in the direction sought with a large enough effect in the repeat runs; an effect the other way counts as inactive or inconclusive; further: nearly all actives have a fitted effect of over 45% in size)
Outline: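 P450-Glo CYP3A4 enzyme with proluciferin substrate was preincubated with DMSO-dissolved compounds for 10 min at room temperature. NADPH regeneration solution started a 1 h reaction. Detection reagent stopped it, and luminescence was read after 20 min.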

[2] = molecular target: Calcium and integrin-binding protein 1 (Homo sapiens) (UniProt Q99828); assay: Primary qHTS for Identification of Calcium Integrin Binding Protein 1 (CIB1) Competitor (AID 1508620);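 further: GST tagged CIB1 binding a fluorescein labelled alphaIIb integrin peptide tracer; top concentration of the series differs between compounds; on the % scale 0 is the no-effect control and ±100 the full control effect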
Outline: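 Fluorescence polarization competition: CIB1-GST (1 uM final) preincubated with compound 15 min at room temperature, then FITC-labeled alphaIIb peptide (100 nM final) added for another 15 min. Polarization read at Ex 480/Em 540.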

[3] = Primary qHTS for small molecule stabilizers of the endoplasmic reticulum resident proteome: Secreted ER Calcium Modulated Protein (SERCaMP) assay (AID 1508630); further: on the % scale 0 is the no-effect control and ±100 the full control effect
Outline: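 The SH-SY5Y reporter protocol was run at 3 concentrations up to 38.3 uM (primary) or 11 concentrations (follow-up): 16 h compound, 100 nM thapsigargin for 4 h, then extracellular luciferase luminescence.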

[4] = A High-Content qHTS Against Drug Library for the Identification of Small Molecules that Inhibit DYT1 Early Onset Primary Dystonia-Associated Cell Pathology (AID 1645839; calls by dose curve; further: potency means the concentration at half of the fitted maximal effect; on % pathology change, negative = correction: series mostly up to about 46 µM)
Outline: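 Induced EGFP-delE TorsinA cells are imaged after 48 h of compound treatment. Punctate fusion-protein distribution gives the %pathology value, while nuclei counts flag toxicity. Wild-type EGFP-hTOR1A cells define the normal pattern.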

[5] = molecular target: Cytochrome P450 2D6 (Homo sapiens) (UniProt P10635); assay: Cytochrome P450 family 2 subfamily D member 6 (CYP2D6) small molecule antagonists: luciferase biochemical (cell-free) qHTS assay (AID 1645840; active means well fitted curve in the direction sought with a large enough effect in the repeat runs; an effect the other way counts as inactive or inconclusive; further: nearly all actives have a fitted effect of over 55% in size; further: potency means the concentration at half of the fitted maximal effect; on activity change, negative = inhibition: series mostly up to about 57 µM; on the % scale 0 is the no-effect control and ±100 the full control effect)
Outline: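 P450-Glo CYP2D6 system: proluciferin substrate converted by enzyme to luciferin, read by luminescence proportional to activity. Enzyme-substrate mix with compound 10 min at room temperature, then NADPH regeneration 1 h before detection reagent.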

Chain of Cytochrome P450 2D6 (Homo sapiens) (P10635 whole entry, looked up): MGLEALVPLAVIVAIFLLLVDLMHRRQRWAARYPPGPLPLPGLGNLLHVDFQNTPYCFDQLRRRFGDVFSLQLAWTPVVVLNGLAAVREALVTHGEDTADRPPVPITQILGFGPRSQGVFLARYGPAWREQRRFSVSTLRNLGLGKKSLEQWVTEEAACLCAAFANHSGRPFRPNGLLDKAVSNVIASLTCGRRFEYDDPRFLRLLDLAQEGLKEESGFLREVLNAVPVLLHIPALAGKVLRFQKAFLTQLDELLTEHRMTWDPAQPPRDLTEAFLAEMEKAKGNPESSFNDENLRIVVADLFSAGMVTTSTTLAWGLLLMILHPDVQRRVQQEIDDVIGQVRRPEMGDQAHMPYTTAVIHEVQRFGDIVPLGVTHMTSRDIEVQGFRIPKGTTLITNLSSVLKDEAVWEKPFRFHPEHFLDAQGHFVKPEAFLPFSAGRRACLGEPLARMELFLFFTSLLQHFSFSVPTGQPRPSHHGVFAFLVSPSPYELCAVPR
Chain of Calcium and integrin-binding protein 1 (Homo sapiens) (Q99828 whole entry, looked up): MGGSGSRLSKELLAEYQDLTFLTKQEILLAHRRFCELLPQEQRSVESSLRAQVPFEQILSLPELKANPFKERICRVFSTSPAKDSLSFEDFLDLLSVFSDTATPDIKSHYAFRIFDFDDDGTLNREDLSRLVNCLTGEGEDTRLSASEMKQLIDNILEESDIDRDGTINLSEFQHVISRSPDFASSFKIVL
Chain of Cytochrome P450 3A4 (Homo sapiens) (P08684 whole entry, looked up): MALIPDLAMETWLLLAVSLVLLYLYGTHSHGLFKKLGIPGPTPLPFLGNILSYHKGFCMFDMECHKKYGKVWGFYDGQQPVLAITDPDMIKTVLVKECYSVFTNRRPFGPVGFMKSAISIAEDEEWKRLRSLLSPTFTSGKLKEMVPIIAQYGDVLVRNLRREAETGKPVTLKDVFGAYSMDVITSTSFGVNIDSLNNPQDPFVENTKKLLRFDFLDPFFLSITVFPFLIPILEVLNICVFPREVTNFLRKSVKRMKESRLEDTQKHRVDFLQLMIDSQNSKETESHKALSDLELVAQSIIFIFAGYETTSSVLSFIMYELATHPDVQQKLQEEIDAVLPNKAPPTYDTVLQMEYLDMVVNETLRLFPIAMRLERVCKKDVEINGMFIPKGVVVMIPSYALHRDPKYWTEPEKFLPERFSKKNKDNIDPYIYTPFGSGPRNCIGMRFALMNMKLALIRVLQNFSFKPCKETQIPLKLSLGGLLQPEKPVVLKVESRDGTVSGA

CC(=O)NC(Cc1ccccc1)C(=O)O (stereo not drawn)
inactive: outcome [1]

C=Cc1c(C)c2cc3[nH]c(cc4nc(cc5nc(cc1[nH]2)C(C)=C5CCC(=O)O)C(CCC(=O)O)=C4C)c(C)c3C=C
inactive: outcome [1]

CC1=C(CC(=O)O)c2cc(F)ccc2/C1=C\c1ccc(S(C)(=O)=O)cc1
inactive: outcome [2] | Potency [3] | Potency [4] | Potency [5]

NC(=O)N/N=C/c1ccc([N+](=O)[O-])o1
inactive: outcome [2] | Potency [3] | Potency [4]

CC(=O)O[C@@]12CO[C@@H]1C[C@H](O)[C@@]1(C)C(=O)[C@H](O)C3=C(C)[C@@H](OC(=O)[C@H](O)[C@@H](NC(=O)OC(C)(C)C)c4ccccc4)C[C@@](O)([C@@H](OC(=O)c4ccccc4)[C@H]21)C3(C)C
inactive: outcome [2] | Potency [3] | Potency [4]

O=C(Oc1ccccc1C(=O)O)c1ccccc1O
inactive: outcome [2] | Potency [3] | Potency [4]

CCOc1nc2cccc(C(=O)O)c2n1Cc1ccc(-c2ccccc2-c2nn[nH]n2)cc1
inactive: outcome [2] | Potency [3] | Potency [4]

C/C(=C(\CCOP(=O)(O)O)SC(=O)c1ccccc1)N(C=O)Cc1cnc(C)nc1N
inactive: activity change, negative = inhibition [2] -4.19% [at 12.4 µM] | activity change, negative = inhibition [3] -22.1% [at 3.88 µM] | % pathology change, negative = correction [4] -4.46% [at 4.63 µM]

COC(=O)[C@H]1[C@H]2C[C@@H]3c4[nH]c5cc(OC)ccc5c4CCN3C[C@H]2C[C@@H](OC(=O)COc2ccc(OC)cc2)[C@@H]1OC
active: Potency [5] 9.77 µM
inactive: outcome [2] | Potency [3] | Potency [4]

C[C@@H]1C[C@H]2[C@@H]3C[C@H](F)C4=CC(=O)C=C[C@]4(C)[C@@]3(F)[C@@H](O)C[C@]2(C)[C@@]1(O)C(=O)CO
inactive: outcome [2] | Potency [3] | Potency [4]

Nc1ncnc2c1ncn2[C@@H]1O[C@H](CO)[C@@H](O)[C@H]1O
inactive: outcome [2] | Potency [3] | Potency [4]

C[C@@H]1CN(c2c(F)c(F)c3c(=O)c(C(=O)O)cn(C4CC4)c3c2F)C[C@H](C)N1
inactive: outcome [2] | Potency [3] | Potency [4]

Cc1ccc(C(C)C)cc2c(C)ccc1-2
inactive: outcome [2] | Potency [3] | Potency [4] | Potency [5]

COCCOC(=O)C1=C(C)NC(C)=C(C(=O)OC/C=C/c2ccccc2)C1c1cccc([N+](=O)[O-])c1 (stereo not drawn)
inactive: outcome [2] | Potency [3]
active: Potency [4] 11.2 µM

C[C@](N)(Cc1ccc(O)cc1)C(=O)O
inactive: activity change, negative = inhibition [2] 5.16% [at 12.4 µM] | Potency [3] | % pathology change, negative = correction [4] 14.7% [at 4.63 µM]

CCC(=O)c1ccc(O)cc1
inactive: outcome [2] | Potency [3] | Potency [4] | Potency [5]

O=C(O)c1ccccc1-c1ccc(C(F)(F)F)cc1
inactive: outcome [2] | Potency [3] | Potency [4] | Potency [5]

O=C(CCCN1CCN(c2ccccn2)CC1)c1ccc(F)cc1
inactive: outcome [2] | Potency [3] | Potency [4]

CCCCOc1cc(C(=O)OCCN(CC)CC)ccc1N
inactive: outcome [2] | Potency [3] | Potency [4]

Nc1ccc(S(=O)(=O)Nc2ccc(Cl)nn2)cc1
inactive: outcome [2] | Potency [3] | Potency [4] | Potency [5]

O=C1NC(=O)[C@@]2(CCOc3ccc(F)cc32)N1
inactive: outcome [2] | Potency [3] | Potency [4] | Potency [5]

COc1ccc(Cl)cc1C(=O)NCCc1ccc(S(=O)(=O)NC(=O)NC2CCCCC2)cc1
inactive: outcome [2] | Potency [3] | Potency [4]

Nc1ccc(S(=O)(=O)Nc2nccs2)cc1
inactive: outcome [2] | Potency [3] | Potency [4] | Potency [5]

O=C(O)c1ccccc1O
inactive: outcome [2] | Potency [3] | Potency [4]

CCN(CC)C(C)CN1c2ccccc2Sc2ccccc21 (stereo not drawn)
active: Potency [5] 19.5 µM
inactive: outcome [2] | Potency [3] | Potency [4]

Nc1ccc(S(=O)(=O)NC(=O)c2ccccc2)cc1
inactive: outcome [2] | Potency [3] | Potency [4] | Potency [5]

C[C@H]1O[C@H](O[C@H]2[C@H](O)[C@@H](O)[C@@H](O[C@H]3[C@H](O)[C@@H](O)[C@H](O)O[C@@H]3CO)O[C@@H]2CO)[C@H](O)[C@@H](O)[C@@H]1N[C@H]1C=C(CO)[C@@H](O)[C@H](O)[C@H]1O
inactive: outcome [2] | Potency [3] | Potency [4] | Potency [5]

Cn1cc[nH]c1=S
inactive: outcome [2] | Potency [3] | Potency [4] | Potency [5]

NC(=O)c1ncn([C@@H]2O[C@H](CO)[C@@H](O)[C@H]2O)n1
inactive: outcome [2] | Potency [3] | Potency [4] | Potency [5]

Cc1ncc([N+](=O)[O-])n1CC(O)CCl (stereo not drawn)
inactive: outcome [2] | Potency [3] | Potency [4]

C[C@]12CC[C@@H]3c4ccc(O)cc4CC[C@H]3[C@@H]1CCC2=O
inactive: outcome [2] | Potency [3] | Potency [4]

Cc1cc(O)cc2c1O[C@](C)(CCC[C@H](C)CCC[C@H](C)CCCC(C)C)CC2
inactive: outcome [2] | Potency [3] | Potency [4] | Potency [5]

[O-][n+]1cccc(CO)c1
inactive: outcome [2] | Potency [3] | Potency [4] | Potency [5]

CCCc1c(OCCCCc2nn[nH]n2)ccc(C(C)=O)c1O
inactive: outcome [2] | Potency [3]

OC[C@H]1O[C@@H](O[C@@H]2[C@@H](CO)O[C@](O)(CO)[C@H]2O)[C@H](O)[C@@H](O)[C@H]1O
inactive: outcome [2] | Potency [3] | Potency [4]

CC1(C)[C@@H]2CC[C@@]1(C)C(=O)C2
inactive: outcome [2] | Potency [3] | Potency [4] | Potency [5]

CCn1cc(C(=O)O)c(=O)c2cnc(N3CCNCC3)nc21
inactive: outcome [2] | Potency [3] | Potency [4] | Potency [5]

CCOC(CN1CCN(CC(C)C(=O)c2ccccc2)CC1)c1ccccc1 (stereo not drawn)
inactive: outcome [2] | Potency [3] | Potency [4]

O=c1[nH]c(=O)c2[nH]c(=O)[nH]c2[nH]1
inactive: outcome [2] | activity change, negative = inhibition [3] -1.24% [at 7.35 µM] | % pathology change, negative = correction [4] 7.44% [at 9.22 µM] | activity change, negative = inhibition [5] 4.14% [at 11.5 µM]

CCOC(=O)c1ccc(O)cc1
inactive: outcome [2] | Potency [3] | Potency [4]

CC(C)(C)C(=O)C(Oc1ccc(Cl)cc1)n1ccnc1 (stereo not drawn)
active: Potency [5] 17.4 µM
inactive: outcome [2] | Potency [3] | Potency [4]

COc1ccc(S(=O)(=O)Nc2nnc(CC(C)C)s2)cc1
inactive: outcome [2] | Potency [3] | Potency [4]

c1ccc2c(CC3=NCCN3)cccc2c1
inactive: outcome [2] | Potency [3] | Potency [4] | outcome [1]
active: Potency [5] 15.5 µM

NS(=O)(=O)c1cc2c(cc1Cl)NC(CSCc1ccccc1)=NS2(=O)=O
active: Potency [5] 13.8 µM
inactive: outcome [2] | Potency [3] | Potency [4]

CCCn1cnc2c1c(=O)n(CCCCC(C)=O)c(=O)n2C
inactive: outcome [2] | Potency [3] | Potency [4] | Potency [5]

C[C@@H]1CC[C@@]2(OC1)O[C@H]1C[C@H]3[C@@H]4CC[C@H]5C[C@@H](O)CC[C@]5(C)[C@H]4CC(=O)[C@]3(C)[C@H]1[C@@H]2C
inactive: activity change, negative = inhibition [2] -1.41% [at 12.4 µM] | activity change, negative = inhibition [3] -13.5% [at 3.88 µM] | % pathology change, negative = correction [4] -10% [at 4.63 µM] | activity change, negative = inhibition [1] 37% [at 4.83 µM]

Cc1cccc(Nc2cc(Cl)nc(SCC(=O)O)n2)c1C
inactive: outcome [2] | Potency [3] | Potency [4] | Potency [5]

NCCNCCNCCNCCN
inactive: outcome [2] | activity change, negative = inhibition [3] -1.31% [at 7.35 µM] | % pathology change, negative = correction [4] 14.9% [at 9.22 µM] | activity change, negative = inhibition [5] 12.4% [at 11.5 µM]

CC(C)(C)NCC(O)COc1ccc(NC(=O)NC2CCCCC2)cc1 (stereo not drawn)
inactive: outcome [2] | Potency [3] | Potency [4] | Potency [5]

O=c1cc[nH]c(=O)[nH]1
inactive: outcome [2] | Potency [3] | Potency [4] | Potency [5]

NC(CSCC(=O)O)C(=O)O (stereo not drawn)
inactive: outcome [2] | Potency [3] | Potency [4] | Potency [5]

C[C@]12C[C@H](O)[C@H]3[C@@H](CCC4=CC(=O)CC[C@@]43C)[C@@H]1CC[C@@H]2C(=O)CO
inactive: outcome [2] | Potency [3] | Potency [5]

CC(=O)CCC(=O)O
inactive: outcome [2] | Potency [3] | Potency [4] | Potency [5]

O=c1[nH]cnc2c1ncn2[C@@H]1O[C@H](CO)[C@@H](O)[C@H]1O
inactive: outcome [2] | Potency [3] | Potency [5]

O=C1Nc2ccc(Cl)cc2[C@@](C#CC2CC2)(C(F)(F)F)O1
inactive: outcome [2] | Potency [3]
active: Potency [5] 27.5 µM

C[C@]12CC[C@@H]3c4ccc(O)cc4CC[C@H]3[C@@H]1CC[C@@H]2OC(=O)CCC1CCCC1
inactive: outcome [2] | Potency [3] | Potency [4] | Potency [5]

CCN(CC)CCNC(C(=O)OCCC(C)C)c1ccccc1 (stereo not drawn)
inactive: outcome [2] | Potency [3] | Potency [4]
active: Potency [5] 0.776 µM

CC(=O)Nc1ccc(/C=N/NC(N)=S)cc1
inactive: outcome [2] | Potency [3] | Potency [5]

CC[N+](CC)(CC)CCOc1ccc(/C=C/c2ccccc2)cc1
inactive: outcome [2] | Potency [3] | Potency [4]
active: Potency [5] 0.617 µM

C[C@H](N)[C@H](O)c1cccc(O)c1
inactive: outcome [2] | Potency [3] | Potency [4] | Potency [5] | outcome [1]

CCCCN1CCCC[C@H]1C(=O)Nc1c(C)cccc1C
active: Potency [5] 0.275 µM
inactive: outcome [2] | Potency [3] | Potency [4]

C[C@H]1O[C@@H](n2cc(F)c(=O)[nH]c2=O)[C@H](O)[C@@H]1O
inactive: outcome [2] | Potency [3] | Potency [4] | Potency [5]

NS(=O)(=O)c1cc2c(cc1C(F)(F)F)NC(Cc1ccccc1)NS2(=O)=O (stereo not drawn)
inactive: outcome [2] | Potency [3] | Potency [5]

CC(COc1ccccc1)NC(C)C(O)c1ccc(O)cc1 (stereo not drawn)
inactive: outcome [2] | Potency [3] | Potency [4]
active: Potency [5] 0.617 µM

CCN(CC)CCNC(=O)c1cc(Cl)c(N)cc1OC
inactive: outcome [2] | Potency [3] | Potency [4] | outcome [1]
active: Potency [5] 15.5 µM

CC(O)COc1ccccc1 (stereo not drawn)
inactive: outcome [2] | Potency [3] | Potency [4] | Potency [5]

Cc1c(Cl)cccc1Nc1ccccc1C(=O)O
inactive: outcome [2] | Potency [3] | Potency [5]

N[C@H]1C(O)O[C@H](CO)[C@@H](O)[C@@H]1O (stereo partly drawn)
inactive: outcome [2] | Potency [3] | Potency [5]

CN(N=O)C(=O)N[C@@H]1[C@@H](O)[C@H](O)[C@@H](CO)O[C@@H]1O
inactive: outcome [2] | Potency [3] | Potency [4] | Potency [5] | outcome [1]

COc1cc2[nH]c(=O)[nH]c(=O)c2cc1OC
inactive: outcome [2] | Potency [3] | Potency [4] | Potency [5]

Nc1nc2c(ncn2CCC(CO)CO)c(=O)[nH]1
inactive: outcome [2] | Potency [3] | Potency [4] | Potency [5]
